Laboratory results taken from PubChem BioAssay (EPA / NIEHS).
Results filed as inconclusive are left out. Activity calls are given as the source filed them. How the source made its calls, unless noted: active means hit-call score of the fitted dose curve at least 0.9, where 1 is the maximum; inconclusive means response in the unintended direction; inactive means score below 0.9.

Key:
[1] = target: human Peroxisome Proliferator-activated Receptor delta (PPARd), PPARD (gene 5467) (UniProt Q03181); assay: ATG_PPARd_TRANS: Attagene TRANS-FACTORIAL HepG2 Assay for human Peroxisome Proliferator-activated Receptor delta (PPARd) (AID 2283002)
Method in brief: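 HepG2 cells transiently transfected with multiplexed GAL4-UAS reporter units and exogenous chimeric NR-Gal4 proteins; 24 h compound exposure. Reporter mRNA measured by RT-PCR, 6-FAM labelling, HpaI digestion and capillary electrophoresis; gain of signal versus DMSO.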

[2] = read-out: Intercellular Adhesion Molecule 1 (ICAM1), ICAM1 (gene 3383); assay: BSK_3C_ICAM1: BioMAP Diversity Plus: 3C Assay for Intercellular Adhesion Molecule 1 (ICAM1) Biomarker Activity (AID 2283003; active means hit-call score of the fitted dose curve at least 0.9, where 1 is the maximum; inactive means score below 0.9); settings: primary human endothelial cells (HUVEC); actives raise or lower the signal
Method in brief: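 HUVEC primary cells stimulated under 3C conditions; ICAM1 measured by ELISA 24 h after compound dosing. Curves fitted bidirectionally against the DMSO baseline. Overt cytotoxicity checked by SRB staining of parallel cultures.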

[3] = BSK_3C_Proliferation: Cell Proliferation Assessment in the BioMAP Diversity Plus: 3C Assay (AID 2283006; active means hit-call score of the fitted dose curve at least 0.9, where 1 is the maximum; inactive means score below 0.9;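 further: potency may reflect either rise or fall in cell number versus DMSO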); settings: primary human endothelial cells (HUVEC)
Method in brief: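 Subconfluent HUVEC (3C system) cultured with chemical; relative cell number read at 48 h by sulforhodamine B total-protein staining (0.1% SRB after 10% TCA fixation, 560 nm). Bidirectional fit relative to DMSO.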

[4] = target: Peroxisome proliferator-activated receptor gamma (Homo sapiens) (UniProt P37231); assay: ATG_PPARg_TRANS: Attagene TRANS-FACTORIAL HepG2 Assay for human Peroxisome Proliferator-activated Receptor-gamma (PPARg) (AID 2283007)
Method in brief: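 After 24 h of chemical exposure, transfected HepG2 cells carrying PPARγ-Gal4 chimera reporter constructs are lysed for RNA. Reporter transcripts are measured by RT-PCR and capillary electrophoresis with fluorescent labelling, and gain of signal is fitted versus DMSO.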

[5] = target: Nuclear receptor subfamily 1 group I member 2 (Homo sapiens) (UniProt O75469); assay: ATG_PXR_TRANS: Attagene TRANS-FACTORIAL HepG2 Assay for human Pregnane X Receptor (PXR) (AID 2283008)
Method in brief: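 HepG2 cells transiently transfected with GAL4-UAS reporter units and PXR-Gal4 chimera, exposed 24 h. Reporter mRNA quantified by RT-PCR, fluorescent labelling, HpaI digestion and capillary electrophoresis; gain of signal vs DMSO.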

[6] = target: human RAR-related Orphan Receptor beta (RORb), RORB (gene 6096) (UniProt Q92753); assay: ATG_RORb_TRANS: Attagene TRANS-FACTORIAL HepG2 Assay for human RAR-related Orphan Receptor beta (RORb) (AID 2283010)
Method in brief: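 HepG2 cells transiently transfected with GAL4-UAS reporter units expressing chimeric NR-Gal4 protein; reporter mRNA measured 24 h after dosing by RT-PCR, 6-FAM labelling and capillary electrophoresis. Gain-of-signal fitted relative to DMSO baseline.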

[7] = target: human Retinoid X Receptor beta (RXRb), RXRB (gene 6257) (UniProt P28702); assay: ATG_RXRb_TRANS: Attagene TRANS-FACTORIAL HepG2 Assay for human Retinoid X Receptor beta (RXRb) (AID 2283013)
Method in brief: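 HepG2 cells were transiently transfected with multiplexed GAL4-UAS reporters and a chimeric RXRb-Gal4 construct, then exposed for 24 h. Reporter mRNA was quantified by RT-PCR, FAM labeling, HpaI digestion and capillary electrophoresis; gain of signal was scored against DMSO.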

[8] = target: human Thyroid Receptor alpha (THRa1), THRA (gene 7067) (UniProt P10827); assay: ATG_THRa1_TRANS: Attagene TRANS-FACTORIAL HepG2 Assay for human Thyroid Receptor alpha (THRa1) (AID 2283014)
Method in brief: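 Reporter transcript induction, read by capillary electrophoresis of 6-FAM-labelled RT-PCR products, reflects activity of a transfected THRa1-Gal4 fusion in HepG2 liver cells. Cells were dosed for 24 h; activity was fitted in the positive direction against DMSO.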

[9] = read-out: Interleukin-1 alpha (IL1a), IL1A (gene 3552); assay: BSK_BE3C_IL1a: BioMAP Diversity Plus: BE3C Assay for Interleukin-1 alpha (IL1a) Biomarker Activity (AID 2283016; active means hit-call score of the fitted dose curve at least 0.9, where 1 is the maximum; inactive means score below 0.9); settings: primary human bronchial epithelial cells; actives raise or lower the signal
Method in brief: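 Human primary bronchial epithelial cells, 24 h chemical exposure; IL-1a quantified by ELISA, fitted bidirectionally against DMSO. Cytotoxicity assessed in parallel by SRB total-protein staining at the time of measurement.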

[10] = read-out: Monocyte Chemoattractant Protein-1 (MCP1), CCL2 (gene 6347); assay: BSK_3C_MCP1: BioMAP Diversity Plus: 3C Assay for Monocyte Chemoattractant Protein-1 (MCP1) Biomarker Activity (AID 2283017; active means hit-call score of the fitted dose curve at least 0.9, where 1 is the maximum; inactive means score below 0.9); settings: primary human endothelial cells (HUVEC); actives raise or lower the signal
Method in brief: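 ELISA read-out of MCP-1 from human umbilical vein endothelial cell cultures harvested 24 h post-dosing. Gain or loss of signal was fitted relative to DMSO.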

[11] = read-out: Monocyte Chemoattractant Protein-1 (MCP1), CCL2 (gene 6347); assay: BSK_4H_MCP1: BioMAP Diversity Plus: 4H Assay for Monocyte Chemoattractant Protein-1 (MCP1) Biomarker Activity (AID 2283018; active means hit-call score of the fitted dose curve at least 0.9, where 1 is the maximum; inactive means score below 0.9); settings: primary human endothelial cells (HUVEC); actives raise or lower the signal
Method in brief: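 Human umbilical vein endothelial cells (4H system) exposed to chemicals for 24 h in 96-well format. MCP-1 measured by ELISA; bidirectional fitting against DMSO, with SRB total-protein staining in parallel cultures for cytotoxicity.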

[12] = read-out: Human Leukocyte Antigen - DR isotype (HLADR), HLA-DRA (gene 3122); assay: BSK_3C_HLADR: BioMAP Diversity Plus: 3C Assay for Human Leukocyte Antigen - DR isotype (HLADR) Biomarker Activity (AID 2283019; active means hit-call score of the fitted dose curve at least 0.9, where 1 is the maximum; inactive means score below 0.9); settings: primary human endothelial cells (HUVEC); actives raise or lower the signal
Method in brief: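 ELISA readout of surface HLA-DR on human umbilical vein endothelium, taken 24 h after chemical treatment. Gain- and loss-of-signal were both fitted relative to DMSO.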

[13] = read-out: Interleukin-8 (IL8), CXCL8 (gene 3576); assay: BSK_3C_IL8: BioMAP Diversity Plus: 3C Assay for Interleukin-8 (IL8) Biomarker Activity (AID 2283020; active means hit-call score of the fitted dose curve at least 0.9, where 1 is the maximum; inactive means score below 0.9); settings: primary human endothelial cells (HUVEC); actives raise or lower the signal
Method in brief: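 Primary human umbilical vein endothelial cells were dosed for 24 h. IL-8 was quantified by ELISA and fitted bidirectionally against DMSO. Cytotoxicity was assessed in parallel cultures by SRB staining at 560 nm.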

[14] = read-out: Monokine induced gamma interferon (MIG), CXCL9 (gene 4283); assay: BSK_3C_MIG: BioMAP Diversity Plus: 3C Assay for Monokine induced gamma interferon (MIG) Biomarker Activity (AID 2283021; active means hit-call score of the fitted dose curve at least 0.9, where 1 is the maximum; inactive means score below 0.9); settings: primary human endothelial cells (HUVEC); actives raise or lower the signal
Method in brief: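 HUVEC primary endothelial cultures dosed with chemical; MIG quantified by ELISA at 24 h. Data fitted bidirectionally against DMSO control, with parallel SRB total-protein staining for cytotoxicity.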

[15] = target: human Peroxisome Proliferator-activated Receptor alpha (PPARa), PPARA (gene 5465) (UniProt Q07869); assay: ATG_PPARa_TRANS: Attagene TRANS-FACTORIAL HepG2 Assay for human Peroxisome Proliferator-activated Receptor alpha (PPARa) (AID 2283001)
Method in brief: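 Gain-of-signal endpoint: reporter mRNA induction relative to DMSO, detected by fluorescent RT-PCR and capillary electrophoresis. HepG2 cells transiently carried GAL4-UAS-driven reporter units plus NR-Gal4 fusion; exposure lasted 24 h.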

[16] = target: human RAR-related Orphan Receptor gamma (RORg), RORC (gene 6097) (UniProt P51449); assay: ATG_RORg_TRANS: Attagene TRANS-FACTORIAL HepG2 Assay for human RAR-related Orphan Receptor gamma (RORg) (AID 2283011)
Method in brief: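 First, HepG2 liver cells were transfected with GAL4-UAS-driven reporter constructs and the RORg-Gal4 fusion. Next, they were treated with chemical for 24 h. Finally, reporter mRNA was quantified by RT-PCR and capillary electrophoresis, with upward activity fitted against DMSO.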

[17] = target: Retinoic acid receptor RXR-alpha (Homo sapiens) (UniProt P19793); assay: ATG_RXRa_TRANS: Attagene TRANS-FACTORIAL HepG2 Assay for human Retinoid X Receptor alpha (RXRa) (AID 2283012)
Method in brief: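 HepG2 cells transiently transfected with GAL4-UAS reporter units and chimeric RXRa-Gal4 protein, treated 24 h. Reporter mRNA measured by RT-PCR, fluorescent labelling, HpaI digestion and capillary electrophoresis. Induction fitted against DMSO.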

[18] = target: Retinoic acid receptor alpha (Homo sapiens) (UniProt P10276); assay: ATG_RARa_TRANS: Attagene TRANS-FACTORIAL HepG2 Assay for human Retinoic Acid Receptor alpha (RARa) (AID 2283005)
Method in brief: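 HepG2 cells transiently transfected with multiple reporter units expressing chimeric RARα-GAL4 fusion, with GAL4-UAS-driven reporters. After 24 h compound exposure, reporter mRNA induction quantified by RT-PCR and capillary electrophoresis with fluorescent labeling; gain-of-signal fitted relative to DMSO control.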

[19] = target: human Retinoic Acid Receptor beta (RARb), RARB (gene 5915) (UniProt P10826); assay: ATG_RARb_TRANS: Attagene TRANS-FACTORIAL HepG2 Assay for human Retinoic Acid Receptor beta (AID 2283004)
Method in brief: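 Transient transfection of HepG2 with multiple reporter units → chemical dosing, 24 h → total RNA isolation → RT with oligo(dT) → reporter-specific PCR, 6-FAM primer extension, HpaI digest → capillary electrophoresis. Positive direction vs DMSO control.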

Measured: AC50

Chain of human Retinoic Acid Receptor beta (RARb), RARB (gene 5915) (P10826 whole entry, looked up): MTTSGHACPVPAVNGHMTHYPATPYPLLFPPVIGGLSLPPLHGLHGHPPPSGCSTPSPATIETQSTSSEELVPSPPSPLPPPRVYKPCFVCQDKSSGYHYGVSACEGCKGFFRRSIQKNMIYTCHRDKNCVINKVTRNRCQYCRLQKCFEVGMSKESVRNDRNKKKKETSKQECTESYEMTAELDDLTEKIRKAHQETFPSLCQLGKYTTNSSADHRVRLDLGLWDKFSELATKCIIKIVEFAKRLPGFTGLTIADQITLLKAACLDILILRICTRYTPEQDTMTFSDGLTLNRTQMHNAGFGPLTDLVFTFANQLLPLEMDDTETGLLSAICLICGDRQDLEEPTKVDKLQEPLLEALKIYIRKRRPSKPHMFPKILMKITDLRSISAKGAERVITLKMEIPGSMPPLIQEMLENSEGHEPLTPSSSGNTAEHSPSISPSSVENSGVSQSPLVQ
Chain of Nuclear receptor subfamily 1 group I member 2 (Homo sapiens) (O75469 whole entry, looked up, the tested form may be a part): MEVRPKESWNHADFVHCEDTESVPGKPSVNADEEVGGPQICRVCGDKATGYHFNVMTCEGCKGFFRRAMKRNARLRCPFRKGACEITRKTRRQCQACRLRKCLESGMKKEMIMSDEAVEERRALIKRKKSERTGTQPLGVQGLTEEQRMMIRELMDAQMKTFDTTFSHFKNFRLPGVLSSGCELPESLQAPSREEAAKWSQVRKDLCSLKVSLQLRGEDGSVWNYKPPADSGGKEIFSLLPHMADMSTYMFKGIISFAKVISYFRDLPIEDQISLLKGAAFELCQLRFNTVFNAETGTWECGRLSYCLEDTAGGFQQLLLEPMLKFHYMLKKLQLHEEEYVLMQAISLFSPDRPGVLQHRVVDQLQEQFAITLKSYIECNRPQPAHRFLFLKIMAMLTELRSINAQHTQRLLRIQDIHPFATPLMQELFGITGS
Chain of human RAR-related Orphan Receptor beta (RORb), RORB (gene 6096) (Q92753 whole entry, looked up, the tested form may be a part): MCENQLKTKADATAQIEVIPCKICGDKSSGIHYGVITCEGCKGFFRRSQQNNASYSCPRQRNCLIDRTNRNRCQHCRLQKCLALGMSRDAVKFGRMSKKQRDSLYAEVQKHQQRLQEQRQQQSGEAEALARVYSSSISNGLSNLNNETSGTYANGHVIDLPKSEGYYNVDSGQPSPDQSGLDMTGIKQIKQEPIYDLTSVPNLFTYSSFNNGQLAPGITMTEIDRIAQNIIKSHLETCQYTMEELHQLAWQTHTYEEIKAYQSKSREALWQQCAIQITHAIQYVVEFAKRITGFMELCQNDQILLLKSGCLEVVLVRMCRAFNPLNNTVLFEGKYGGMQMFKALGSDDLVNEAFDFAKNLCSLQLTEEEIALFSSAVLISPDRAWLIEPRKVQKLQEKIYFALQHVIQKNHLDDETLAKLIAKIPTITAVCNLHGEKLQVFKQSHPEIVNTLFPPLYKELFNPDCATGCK
Chain of human Peroxisome Proliferator-activated Receptor delta (PPARd), PPARD (gene 5467) (Q03181 whole entry, looked up, the tested form may be a part): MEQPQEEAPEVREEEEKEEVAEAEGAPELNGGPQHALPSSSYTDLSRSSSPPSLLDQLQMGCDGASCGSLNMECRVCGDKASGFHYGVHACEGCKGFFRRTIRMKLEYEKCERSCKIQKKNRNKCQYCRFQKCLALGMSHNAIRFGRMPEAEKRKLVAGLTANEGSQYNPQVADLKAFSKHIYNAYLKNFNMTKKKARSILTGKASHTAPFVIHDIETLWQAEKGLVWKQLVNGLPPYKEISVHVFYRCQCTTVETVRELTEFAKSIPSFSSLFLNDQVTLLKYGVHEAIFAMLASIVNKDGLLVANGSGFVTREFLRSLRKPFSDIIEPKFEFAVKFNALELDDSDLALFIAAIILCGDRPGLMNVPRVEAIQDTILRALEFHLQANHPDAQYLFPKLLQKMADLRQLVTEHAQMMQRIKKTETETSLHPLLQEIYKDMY
Chain of human Thyroid Receptor alpha (THRa1), THRA (gene 7067) (P10827 whole entry, looked up, the tested form may be a part): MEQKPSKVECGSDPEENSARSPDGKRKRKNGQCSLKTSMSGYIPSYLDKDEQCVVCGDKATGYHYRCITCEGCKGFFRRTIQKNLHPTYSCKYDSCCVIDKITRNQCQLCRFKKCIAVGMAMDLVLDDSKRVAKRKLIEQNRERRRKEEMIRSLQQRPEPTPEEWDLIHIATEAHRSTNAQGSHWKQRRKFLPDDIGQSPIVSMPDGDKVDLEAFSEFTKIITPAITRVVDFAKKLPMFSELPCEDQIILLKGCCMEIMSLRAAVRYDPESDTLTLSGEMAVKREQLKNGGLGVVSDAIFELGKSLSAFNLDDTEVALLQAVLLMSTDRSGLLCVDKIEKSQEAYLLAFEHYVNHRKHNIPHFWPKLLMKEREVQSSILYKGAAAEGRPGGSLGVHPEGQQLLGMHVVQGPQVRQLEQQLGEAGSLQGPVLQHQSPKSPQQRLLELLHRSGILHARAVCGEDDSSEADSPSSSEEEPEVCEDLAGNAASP
Chain of Retinoic acid receptor RXR-alpha (Homo sapiens) (P19793 whole entry, looked up, the tested form may be a part): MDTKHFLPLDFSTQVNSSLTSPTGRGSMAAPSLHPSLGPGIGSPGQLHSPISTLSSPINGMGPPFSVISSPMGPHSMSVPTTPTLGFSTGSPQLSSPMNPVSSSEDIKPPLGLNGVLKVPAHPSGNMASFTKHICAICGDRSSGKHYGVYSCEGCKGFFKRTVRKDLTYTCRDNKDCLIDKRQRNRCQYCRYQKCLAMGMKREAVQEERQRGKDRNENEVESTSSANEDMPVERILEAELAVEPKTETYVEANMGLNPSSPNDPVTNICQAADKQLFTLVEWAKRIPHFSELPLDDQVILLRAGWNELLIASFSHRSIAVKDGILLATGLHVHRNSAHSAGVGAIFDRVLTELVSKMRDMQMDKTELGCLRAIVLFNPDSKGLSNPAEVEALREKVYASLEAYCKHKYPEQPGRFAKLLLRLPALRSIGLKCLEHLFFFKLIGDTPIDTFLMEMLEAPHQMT
Chain of human RAR-related Orphan Receptor gamma (RORg), RORC (gene 6097) (P51449 whole entry, looked up, the tested form may be a part): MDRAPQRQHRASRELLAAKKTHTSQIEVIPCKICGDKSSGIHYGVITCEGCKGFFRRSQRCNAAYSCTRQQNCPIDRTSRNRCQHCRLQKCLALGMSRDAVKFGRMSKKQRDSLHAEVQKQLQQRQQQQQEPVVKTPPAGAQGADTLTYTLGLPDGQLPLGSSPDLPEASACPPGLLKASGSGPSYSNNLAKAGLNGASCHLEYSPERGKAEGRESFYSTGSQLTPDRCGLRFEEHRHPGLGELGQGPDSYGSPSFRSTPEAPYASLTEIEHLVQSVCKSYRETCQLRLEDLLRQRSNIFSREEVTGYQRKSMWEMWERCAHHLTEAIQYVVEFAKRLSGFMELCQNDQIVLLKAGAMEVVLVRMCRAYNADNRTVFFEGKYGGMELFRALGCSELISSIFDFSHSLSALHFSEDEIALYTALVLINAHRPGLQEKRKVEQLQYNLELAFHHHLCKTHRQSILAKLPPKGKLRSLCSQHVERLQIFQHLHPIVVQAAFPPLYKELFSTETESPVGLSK
Chain of Retinoic acid receptor alpha (Homo sapiens) (P10276 whole entry, looked up, the tested form may be a part): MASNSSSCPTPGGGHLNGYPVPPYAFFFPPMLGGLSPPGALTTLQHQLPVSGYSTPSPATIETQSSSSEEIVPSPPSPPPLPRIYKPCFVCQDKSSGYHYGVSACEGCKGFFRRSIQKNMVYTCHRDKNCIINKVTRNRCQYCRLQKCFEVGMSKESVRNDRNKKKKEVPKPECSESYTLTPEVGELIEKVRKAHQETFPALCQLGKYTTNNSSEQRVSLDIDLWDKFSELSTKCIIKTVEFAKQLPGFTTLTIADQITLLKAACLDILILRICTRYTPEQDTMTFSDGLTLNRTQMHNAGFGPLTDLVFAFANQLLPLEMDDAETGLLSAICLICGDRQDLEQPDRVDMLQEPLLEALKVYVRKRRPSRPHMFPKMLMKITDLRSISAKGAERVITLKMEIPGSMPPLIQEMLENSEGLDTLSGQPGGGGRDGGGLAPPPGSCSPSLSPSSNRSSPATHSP
Chain of Peroxisome proliferator-activated receptor gamma (Homo sapiens) (P37231 whole entry, looked up, the tested form may be a part): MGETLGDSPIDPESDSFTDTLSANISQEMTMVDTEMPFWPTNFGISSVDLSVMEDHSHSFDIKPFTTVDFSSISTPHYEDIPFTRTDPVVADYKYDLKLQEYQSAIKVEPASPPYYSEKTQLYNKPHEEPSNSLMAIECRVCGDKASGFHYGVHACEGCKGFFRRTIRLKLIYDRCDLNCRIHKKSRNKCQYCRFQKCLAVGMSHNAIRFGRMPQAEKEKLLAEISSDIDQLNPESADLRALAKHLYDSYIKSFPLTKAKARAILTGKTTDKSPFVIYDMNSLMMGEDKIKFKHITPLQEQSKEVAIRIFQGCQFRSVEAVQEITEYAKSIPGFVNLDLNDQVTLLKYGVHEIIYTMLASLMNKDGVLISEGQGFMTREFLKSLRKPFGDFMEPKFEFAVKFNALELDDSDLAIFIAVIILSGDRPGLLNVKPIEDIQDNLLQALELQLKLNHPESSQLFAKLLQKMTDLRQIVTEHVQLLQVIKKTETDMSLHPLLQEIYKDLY
Chain of human Peroxisome Proliferator-activated Receptor alpha (PPARa), PPARA (gene 5465) (Q07869 whole entry, looked up, the tested form may be a part): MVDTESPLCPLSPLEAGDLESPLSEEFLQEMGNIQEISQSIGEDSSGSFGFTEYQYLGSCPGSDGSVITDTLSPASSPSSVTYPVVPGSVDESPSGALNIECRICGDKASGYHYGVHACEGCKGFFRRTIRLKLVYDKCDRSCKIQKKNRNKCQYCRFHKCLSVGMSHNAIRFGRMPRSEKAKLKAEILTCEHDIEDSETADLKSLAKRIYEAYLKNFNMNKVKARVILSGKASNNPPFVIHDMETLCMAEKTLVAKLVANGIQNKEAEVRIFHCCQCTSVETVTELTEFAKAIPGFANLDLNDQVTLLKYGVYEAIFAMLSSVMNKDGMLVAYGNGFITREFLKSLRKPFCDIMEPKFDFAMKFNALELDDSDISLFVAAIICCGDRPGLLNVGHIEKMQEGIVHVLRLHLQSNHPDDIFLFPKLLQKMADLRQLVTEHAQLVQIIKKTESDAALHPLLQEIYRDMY

c1ccc2sc(SN(C3CCCCC3)C3CCCCC3)nc2c1
active: [3] 8.86 µM | [5] 0.629 µM | [10] 10.1 µM | [11] 4.34 µM | [12] 10.2 µM
not listed: [15] | [16] | [17] | [18] | [19]
inactive: all other assays above

COc1ccc(Cl)cc1C
inactive: [15] | [5] | [16] | [17] | [8]

Cc1ccc(C=O)cc1
inactive: [15] | [5] | [6] | [8]

CC(C)[C@@H]1CC[C@@H](C)CC1=O
inactive: [15] | [5] | [6]

O=CCCc1ccccc1
inactive: [15]
active: [5] 28.4 µM

c1ccc(CCCc2ccccn2)cc1
inactive: [15] | [8]
active: [4] 50.7 µM | [5] 18.6 µM

NC(=O)NC1NC(=O)NC1=O (configuration not stated)
inactive: [15] | [5] | [17] | [7] | [8]

CC(C)(Oc1ccc(CCNC(=O)c2ccc(Cl)cc2)cc1)C(=O)O
inactive: [5]
active: [1] 79.4 µM | [4] 27.6 µM

ClCCCl
inactive: [1] | [4] | [5] | [6] | [16] | [7]

Cc1c(Cl)c(=O)oc2cc(O)ccc12
active: [4] 100 µM
inactive: [1] | [5] | [17] | [7] | [8]

CC(C)=CCC/C(C)=C/COC=O
inactive: [1] | [4] | [5] | [16] | [17] | [7] | [8]

CC(C)OP(=O)(CP(=O)(OC(C)C)OC(C)C)OC(C)C
inactive: [1] | [4] | [16] | [7] | [8]
active: [5] 3.27 µM

[Ca+2]
inactive: [1] | [18] | [5] | [16] | [17] | [7]

CCCOCC(C)O (configuration not stated)
inactive: [1] | [4] | [5] | [6] | [17] | [7] | [8]

CC1CC(OC(=O)c2ccccc2O)CC(C)(C)C1 (configuration not stated)
inactive: [1] | [19] | [18] | [4] | [5] | [16] | [8]

CC1=CCC2C(C1)C2(C)C (configuration not stated)
active: [5] 10.7 µM
inactive: [1] | [4] | [16] | [17] | [7] | [8]

CCOC(=O)c1ccccc1OC
inactive: [1] | [19] | [4] | [5] | [7]

CNC(=O)Oc1ccc2c(c1)[C@]1(C)CCN(C)[C@@H]1N2C
inactive: [1] | [4] | [5]

CC(=O)C(=O)O
inactive: [1] | [19] | [5] | [6] | [16] | [17] | [7]

C=C(C)[C@@H]1CCC2=CC(=O)C[C@@H](C)[C@]2(C)C1
inactive: [1] | [4] | [5] | [17] | [7]

O=C=NC1CCC(CC2CCC(N=C=O)CC2)CC1 (configuration not stated)
active: [3] 23.2 µM
not listed: [4] | [6] | [8] | [15] | [18] | [19]
inactive: all other assays above

Cc1ccc(C=O)s1
inactive: [1] | [5] | [6] | [17] | [8]
active: [4] 32.8 µM

O=c1oc(=O)c2cc3c(=O)oc(=O)c3cc12
inactive: [1] | [4] | [5] | [16] | [17]

Cc1ccc2ccccc2n1
inactive: [1] | [19] | [18] | [4] | [5] | [6] | [16] | [17] | [8]

CO[Si](C)(OC)c1ccccc1
active: [5] 2.73 µM
inactive: [1] | [4] | [6]

COC(=O)C1=C(C)NC(C)=C(C(=O)OCCN(C)Cc2ccccc2)C1c1cccc([N+](=O)[O-])c1 (configuration not stated)
inactive: [1]
active: [4] 27.7 µM

CC1(CO)CN(c2ccccc2)NC1=O (configuration not stated)
inactive: [1] | [19] | [4] | [5] | [16]

Nc1cccc(S(=O)(=O)c2cccc(N)c2)c1
inactive: [1] | [4] | [5] | [6] | [17] | [8]

C=CC[N+](C)(C)CC=C
inactive: [1] | [19] | [18] | [5] | [6] | [17]

COc1ccnc(CS(=O)c2nc3cc(OC(F)F)ccc3[nH]2)c1OC (configuration not stated)
inactive: [1] | [4] | [5] | [6] | [16] | [17] | [7]

Fc1c(F)c(F)c(Br)c(F)c1F
inactive: [1] | [19] | [18] | [4] | [5] | [17] | [7]
